{
  "source": "the supplement of paper PMC10338343",
  "note": "± gives the standard deviation.",
  "data": [
    {"test_system": "MILI (PIWIL2) piRISC loaded with piRNA #1 (26 nt)", "experiment": "pre-steady-state target cleavage rate (min^-1); guide: piRNA #1 5'p-UGAGGUAGUAGGUUGUAUAGUAUCCA; MIWI and MILI are mouse PIWI proteins and EfPiwi is from a freshwater sponge; tags in brackets are library labels; higher = faster piRNA-guided slicing of the target", "conditions": "auxiliary factor: 500 nM mouse GTSF1", "in_short": "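The method was Cleave-'n-Seq, in which uncleaved targets from a transcribed, DNA-blocked target RNA library were sequenced after exposure to active affinity-purified piRISC carrying one synthetic guide, with or without GTSF1 partner protein. Reactions contained 0.1 nM library, 1 nM piRISC and, where present, 500 nM GTSF1 in HEPES–potassium acetate buffer at 33 °C for 0–8 or 0–960 min. Reads were normalised to depth and to weakly complementary targets, three trials were pooled, and k3 was capped at 0.0001 min^-1. The pre-steady-state cleavage rate came from a burst-and-steady-state fit.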", "values": [
      {"sequence": "GGAGACGAUACUAUAGAACCUACUACCACA", "pre-steady-state target cleavage rate": "0.0976 ± 0.015"},
      {"sequence": "GGAGACCUAUGAUUACAACCUACUACCUACA", "pre-steady-state target cleavage rate": "0.00666 ± 0.0024"},
      {"sequence": "GGAGACCAUACUAUAGAAGCUACUACCUCA", "pre-steady-state target cleavage rate": "0.0882 ± 0.013"},
      {"sequence": "GGAGACCUUACUAUUCAACCUACUACCUGA", "pre-steady-state target cleavage rate": "0.0942 ± 0.014"},
      {"sequence": "GGAGACCUAUGUUUACAACCUACUACCUCA", "pre-steady-state target cleavage rate": "0.0117 ± 0.0031"},
      {"sequence": "GGAGACCUUACUAUAAAACCUACUACCUCA", "pre-steady-state target cleavage rate": "0.16 ± 0.019"},
      {"sequence": "GGAGACCUAUCUAUACAACCUACUACCUAA", "pre-steady-state target cleavage rate": "0.0733 ± 0.0096"},
      {"sequence": "GGAGUGGAUACUUUACAUCCUACUACCUCA", "pre-steady-state target cleavage rate": "0.253 ± 0.012"},
      {"sequence": "GGAGACCUUACUUUACAACCUACUUCCUCA", "pre-steady-state target cleavage rate": "0.0347 ± 0.011"},
      {"sequence": "GGAGUGGAUAGAUUACAACCUACUACCUCA", "pre-steady-state target cleavage rate": "0.0915 ± 0.01"},
      {"sequence": "GGAGACCAUAGUAUACAACCUAGUACCUCA", "pre-steady-state target cleavage rate": "0.0677 ± 0.011"},
      {"sequence": "GGAGUGCAUACUAUAGAACCUACUACCUCA", "pre-steady-state target cleavage rate": "0.177 ± 0.013"},
      {"sequence": "GGAGACCUAUGAUUACAUGCUACUACCUCA", "pre-steady-state target cleavage rate": "0.00366 ± 0.0034"},
      {"sequence": "GGAGACCUAUGUAUACAACCUGCUACCUCA", "pre-steady-state target cleavage rate": "0.0059 ± 0.0023"},
      {"sequence": "GGAGACCUAUGAUAACAACCUACAUGGAGA [g8:g16:cont:t1A]", "pre-steady-state target cleavage rate": "< 0.0001"},
      {"sequence": "GGAGACCUAACUUAACAACCUACUACCUCA", "pre-steady-state target cleavage rate": "0.0309 ± 0.012"},
      {"sequence": "GGAGACCUAUGAUUACAACCUAGCUACCUCA", "pre-steady-state target cleavage rate": "0.00386 ± 0.0032"},
      {"sequence": "GGAGACCAUACAAUAGAACCUACUACCUCA", "pre-steady-state target cleavage rate": "0.179 ± 0.02"},
      {"sequence": "GGAGACCUAUGUAUACAGCCUACUACCUCA", "pre-steady-state target cleavage rate": "0.0196 ± 0.0053"},
      {"sequence": "GGAGACCUUACAAUACAACCAACUACCUCA", "pre-steady-state target cleavage rate": "0.00567 ± 0.0032"},
      {"sequence": "GGAGACCUAUGAAUACAUCCUACAACCUCA", "pre-steady-state target cleavage rate": "0.0119 ± 0.0025"},
      {"sequence": "GGAGACCUUACUAUACUUGCUACUACCUCA", "pre-steady-state target cleavage rate": "0.0548 ± 0.0062"},
      {"sequence": "GGAGACCAUACUAUACUACCUUCUACCUCA", "pre-steady-state target cleavage rate": "0.0171 ± 0.0044"},
      {"sequence": "GGAGACCUAUGAUAUGUUCCUACUACCUCU [g2:g12:cont:t1U]", "pre-steady-state target cleavage rate": "< 0.0001"},
      {"sequence": "GGAGACGUUACUAAACAACCUACUACCUCA", "pre-steady-state target cleavage rate": "0.153 ± 0.012"},
      {"sequence": "GGAGACCUAUGAUUUACAACCUACUACCUCA", "pre-steady-state target cleavage rate": "0.00564 ± 0.003"},
      {"sequence": "GGAGACCUAUGAAUACAACCUACUACCUA", "pre-steady-state target cleavage rate": "0.00429 ± 0.0026"},
      {"sequence": "GGAGACCAUGACUAUACAACCUACUACCUCA", "pre-steady-state target cleavage rate": "0.142 ± 0.021"},
      {"sequence": "GGAGACCUAUGAUAACAACCUACUAGCCUCA", "pre-steady-state target cleavage rate": "0.00672 ± 0.0023"},
      {"sequence": "GGAGACCUAUGAUAACUUGCUACUACCUCA", "pre-steady-state target cleavage rate": "< 0.0001"},
      {"sequence": "GGAGACCUAUCUAUACAACCAACUUCCUCA", "pre-steady-state target cleavage rate": "0.00361 ± 0.0027"},
      {"sequence": "GGAGACCUUACUAUACAUCCUACUAGCUCA", "pre-steady-state target cleavage rate": "0.2 ± 0.024"},
      {"sequence": "GGAGACCUAUCUAUACAACCAACUACCACA", "pre-steady-state target cleavage rate": "0.00574 ± 0.0023"},
      {"sequence": "GGAGACGAUACUAUAGAACCUACUACCUCA", "pre-steady-state target cleavage rate": "0.184 ± 0.015"},
      {"sequence": "GGAGACCUAUCUAUACGACCUACUACCUCA", "pre-steady-state target cleavage rate": "0.0198 ± 0.0044"},
      {"sequence": "GGAGACCUAUGAUAUGUUGCUUCUACCUGA", "pre-steady-state target cleavage rate": "< 0.0001"},
      {"sequence": "GGAGACCUUACUUUACAACCUACUAGCUCA", "pre-steady-state target cleavage rate": "0.111 ± 0.02"},
      {"sequence": "GGAGACCUAUGAUAUGUACCUACUAGCUCA", "pre-steady-state target cleavage rate": "< 0.0001"},
      {"sequence": "GGAGACCUAUGUAUACAACGUACAACCUCA", "pre-steady-state target cleavage rate": "0.00935 ± 0.0021"},
      {"sequence": "GGAGACCUAUCAAUACAACCUACUACGUCA", "pre-steady-state target cleavage rate": "0.0134 ± 0.0044"}
    ]}
  ]
}
